N-glyco inh: N-linked glycosylation inhibition. 360,000 compounds, 0.23% hits. AID 588692. reporter increase, % at 12.5 µM. D54 ERlucT glycosylation luciferase reporter, 24 h; percent of 100 nM tunicamycin response;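 active = mean luciferase reporter signal, scaled so untreated is 0 and the glycosylation-blocking control 100, at or above a set limit in every replicate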;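 also: luciferase carries N-glycosylation sites so blocking glycosylation raises the light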
RAD54 inh: RAD54 (human) branch migration inhibition; RAD54 Holliday junction branch migration, FAM/BHQ fluorescence; inhibition, % at 10.4 µM; Q92698; AID 602329; 360,000 compounds, 0.14% hits;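 active = mean normalized replicate activity at least 40 and at least half of replicates scoring 40 or more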;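 also: inhibitors cause a drop in the FAM fluorescence signal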
Casp6 inh: inhibitors of human caspase-6; 350,000 compounds, 0.53% hits; inhibition, % at 12.5 µM; purified caspase-6, Z-VEID-R110 cleavage fluorescence; P55212;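 active = mean inhibition across replicates at least about 35%, with every replicate also reaching that limit, limit read from the data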
NSD2 HMT inh: inhibitors of human histone methyltransferase NSD2; O96028; NSD2 peptide methylation, AlphaScreen, 120 min; inhibition, % at 12.5 µM; 310,000 compounds, 0.54% hits; AID 743445; in the data active = inhibition above about 50%
RAD52 inh: inhibitors of human RAD52 DNA annealing | inhibition, % at 18.7 µM | P43351 | 360,000 compounds, 0.46% hits | AID 651710 | recombinant RAD52 DNA annealing, FRET fluorescence;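 active = every replicate showing at least 50% inhibition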
Target sequence (P43351 whole entry, looked up): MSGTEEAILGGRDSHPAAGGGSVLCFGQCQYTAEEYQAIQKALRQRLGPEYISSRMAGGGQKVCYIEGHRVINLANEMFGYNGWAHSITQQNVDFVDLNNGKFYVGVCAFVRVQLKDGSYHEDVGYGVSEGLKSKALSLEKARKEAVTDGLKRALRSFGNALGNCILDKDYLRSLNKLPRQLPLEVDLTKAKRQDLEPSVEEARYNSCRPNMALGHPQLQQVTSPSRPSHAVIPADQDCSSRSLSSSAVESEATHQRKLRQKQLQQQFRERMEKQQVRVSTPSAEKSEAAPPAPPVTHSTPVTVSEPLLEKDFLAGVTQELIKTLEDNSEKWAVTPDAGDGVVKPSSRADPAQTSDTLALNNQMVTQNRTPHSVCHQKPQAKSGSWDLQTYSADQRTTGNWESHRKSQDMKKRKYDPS
Hits are given with their value; ! = a repeat was not active. An excerpt weighted towards active compounds, which were near 1.2% of everything screened.

COc1ccccc1C(=O)Nc1ccc2c(c1)C(=O)N(C)[C@@H]1CC[C@@H](CC(=O)NCc3ccc(Cl)c(Cl)c3)O[C@H]1CO2 was read as RAD54 inh inactive, Casp6 inh inactive and RAD52 inh inactive.
For Cc1nc2ccc(NS(=O)(=O)c3c(F)cc(F)cc3Br)cc2s1 the results were N-glyco inh inactive, RAD54 inh inactive, Casp6 inh 40, NSD2 HMT inh inactive and RAD52 inh inactive.
Screening CCNC(=O)[C@@H]1[C@@H](CO)[C@@H]2Cn3c(ccc(C4=CCCCC4)c3=O)[C@@H]2N1C(=O)CC1CC1 returned RAD54 inh inactive, Casp6 inh inactive and RAD52 inh inactive.
For C[C@@H]1CN([C@H](C)CO)S(=O)(=O)c2ccc(-c3cncnc3)cc2O[C@@H]1CN(C)C(=O)Cc1cccnc1 the results were RAD54 inh inactive, Casp6 inh inactive and RAD52 inh inactive.
`O=S(=O)(Cc1ccccc1)N1C[C@@H]2N[C@H](C1)C2c1ccc(-c2ccccc2)cc1` (stereo not given in full) gave Casp6 inh inactive and RAD52 inh inactive.
CC(=O)OCC1=C(C(=O)O)N2C(=O)[C@@H](NC(=O)Cc3ccccc3)[C@H]2SC1 was read as N-glyco inh inactive, RAD54 inh inactive, Casp6 inh inactive and RAD52 inh inactive.
`O=C1O[C@@H](c2ccccc2)[C@@H](c2ccccc2)N2[C@@H](c3ccccc3OCCO)[C@]3(C(=O)Nc4ccc(C#CCCO)cc43)[C@@H](C(=O)N3CCCCCCC3)[C@H]12` gave RAD54 inh inactive, Casp6 inh inactive and RAD52 inh 73.
C[C@@H]1CCCCO[C@@H](CN(C)Cc2ccc(C(=O)O)cc2)[C@H](C)CN([C@@H](C)CO)C(=O)c2cc(NC(=O)c3ccncc3)ccc2O1 was read as RAD54 inh inactive, Casp6 inh inactive and RAD52 inh 104.
For O=C(NO)c1ccc(OC(F)F)cc1 the results were N-glyco inh 36, Casp6 inh inactive, NSD2 HMT inh inactive and RAD52 inh inactive.
C=CC(=O)Nc1cccc(Oc2ccnc(Nc3ccc(N4CCN(C)CC4)cc3)n2)c1 was read as N-glyco inh inactive, RAD54 inh inconclusive, Casp6 inh inactive and RAD52 inh 93.0.
Screening O=[N+]([O-])c1ccc(Sc2cc[n+]([O-])c3ccccc23)c([N+](=O)[O-])c1 returned N-glyco inh 28, RAD54 inh inactive, Casp6 inh inactive, NSD2 HMT inh inactive and RAD52 inh inactive.
CC1(Oc2cnc(Cl)c3ccccc23)CCN(Cc2ccc(OC(F)(F)F)cc2)C1 (stereo not given) was read as N-glyco inh inactive, RAD54 inh inactive, Casp6 inh 46, NSD2 HMT inh inactive and RAD52 inh inactive.
`C[C@H]1CCCCO[C@H](CN(C)Cc2ccc(C(=O)O)cc2)[C@@H](C)CN([C@@H](C)CO)C(=O)c2cc(NC(=O)c3ccncc3)ccc2O1` gave RAD54 inh inactive, Casp6 inh inactive and RAD52 inh 102.
For CCCCC[C@H](O)/C=C/C1C(=O)C=C[C@H]1C/C=C\CCCC(=O)OC (stereo not given in full) the results were N-glyco inh inactive, RAD54 inh inactive, Casp6 inh 53 and RAD52 inh inactive.
Screening Cc1cc(NCCCCCCCNc2cc(C)nc3cc([N+](=O)[O-])ccc23)c2ccc([N+](=O)[O-])cc2n1 returned N-glyco inh inactive, Casp6 inh inactive, NSD2 HMT inh inactive and RAD52 inh 77.2.
Screening CCOc1ccc(-n2c(C)c(C(C)=O)c(C(C)=O)c2C)cc1 returned N-glyco inh inactive, RAD54 inh inactive and NSD2 HMT inh inactive.
For CN1C(=O)S/C(=C/c2cccn2-c2cccc(C(=O)O)c2)C1=O the results were N-glyco inh inactive, RAD54 inh inactive, Casp6 inh inactive, NSD2 HMT inh inactive and RAD52 inh inactive.
For CC(=O)Nc1ccc(CNc2ncnc3ccc(-c4c(C)noc4C)cc23)cc1 the results were N-glyco inh 50, RAD54 inh inactive, Casp6 inh inactive and RAD52 inh inactive.
Screening Cc1ccc(S(=O)(=O)N2[C@@H]3CNC[C@H]2C3c2ccc(-c3cccc(C#N)c3)cc2)cc1 (stereo not given in full) returned Casp6 inh inactive and RAD52 inh 53!.
Screening Cc1ccc(N2C(=O)c3ccccc3C2C(=O)c2ccc(O)cc2O)cc1 (stereo not given) returned N-glyco inh inactive, Casp6 inh 73.8, NSD2 HMT inh inactive and RAD52 inh inactive.
Screening CC(C)(C)OC(=O)NCCCC[C@H](NC(=O)[C@H](Cc1c[nH]c2ccccc12)NC(=O)OCc1ccccc1)C(=O)O returned N-glyco inh inactive, RAD54 inh inactive, Casp6 inh 38.8, NSD2 HMT inh inactive and RAD52 inh inactive.
For N=C1CCC(=N)c2c1c(O)c1ccccc1c2O the results were N-glyco inh inactive and NSD2 HMT inh 66.0.
C=CCOc1ccc(C(=O)/C=C2/C(=O)Nc3ccccc32)cc1 was read as N-glyco inh inactive, RAD54 inh inactive, Casp6 inh inactive, NSD2 HMT inh inactive and RAD52 inh inactive.
For Cc1cc(C)cc(N(CC(=O)N2CCCCCC2)S(C)(=O)=O)c1 the results were N-glyco inh inactive, RAD54 inh inactive, Casp6 inh 36, NSD2 HMT inh inactive and RAD52 inh inactive.
COc1ccc(Cl)cc1NC(=O)CN(C)CC(=O)Nc1ccc(Br)cc1 was read as N-glyco inh inactive, Casp6 inh inactive and RAD52 inh inactive.
Screening Cc1nn(Cc2c(Cl)cccc2Cl)c(C)c1NC(=O)c1cc(C(C)C)on1 returned N-glyco inh 64, RAD54 inh inactive, Casp6 inh inactive and RAD52 inh inactive.
Screening COc1ccccc1C#Cc1ccc([C@@H]2[C@@H](C#N)N(C(=O)C3CC3)[C@H]2CO)cc1 returned RAD54 inh inactive, Casp6 inh inactive and RAD52 inh inactive.
CCOC(=O)Cn1c(COc2ccccc2OC)[n+](C)c2ccccc21 was read as N-glyco inh inactive, RAD54 inh inactive, Casp6 inh inactive, NSD2 HMT inh inactive and RAD52 inh inactive.
Screening CN(C)c1ccc(N=Nc2nc3ccccc3n2C)cc1 returned N-glyco inh inactive, RAD54 inh inactive, Casp6 inh inactive and RAD52 inh inactive.
`O=C(Oc1ccc2ccc(O)cc2c1)c1ccccc1F` gave NSD2 HMT inh inactive.
Screening O=C(NC1CCCCC1)N[C@H]1C=C[C@@H](CC(=O)N2CCOCC2)O[C@@H]1CO returned RAD54 inh inactive, Casp6 inh 37 and RAD52 inh inactive.
Screening NC1=C(Cl)C(=O)c2ccccc2C1=O returned N-glyco inh inactive, Casp6 inh 97 and RAD52 inh inactive.
O=C(C[C@@H]1CC[C@H](NC(=O)Nc2ccc3c(c2)OCO3)[C@@H](CO)O1)NCc1ccc(Cl)cc1 was read as RAD54 inh inactive, Casp6 inh inactive and RAD52 inh inactive.
Screening COc1ccc(NC(=O)N(C)C[C@H]2Oc3ccc(NC(=O)Cn4cnnn4)cc3C(=O)N([C@@H](C)CO)C[C@@H]2C)cc1 returned RAD54 inh inactive, Casp6 inh inactive and RAD52 inh inactive.
